Most compounds without a hit are left out; they make up all but 19% or so of the library.
HT1080 IDH1KD tx = toxicity to HT-1080 IDH1 knockdown cells (counter line). HT-1080 IDH1 knockdown viability, ATP luminescence, 48 h. Potency, µM (series often up to 46.1 µM), without a hit: at the top dose activity, negative = toxicity, actives largely listed as cytotoxic. hit rate 2% among 360,000. AID 686971;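 note: potency is the fitted concentration of half-maximal effect; 0% = DMSO wells and -100% = cell-free medium wells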
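CellTiter-Glo luminescence after 48 h compound exposure at 37 degrees C of IDH1-knockdown HT-1080 cells in 5% FBS RPMI. %Activity scaled between DMSO wells and cell-free media wells, with curves fitted and assigned curve classes.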
DT40 TDP1 CPT = growth inhibition of DT40 Tdp1-/-;hTDP1 cells with camptothecin (screen for TDP1 inhibitors); chicken DT40 Tdp1-/-;hTDP1 cells + 20 nM CPT, ATP luminescence, 48 h; Potency, µM (doses to about 46.2 µM), inactives show at the top dose activity change, negative = growth inhibition, hits mostly inhibitors; hit rate 12% among 420,000; AID 686979; note: potency is the fitted concentration of half-maximal effect; nearly all actives have a fitted effect of over 55% in size
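Chicken DT40 Tdp1-/- cells stably complemented with human TDP1 were seeded at 400 cells/well in medium containing 20 nM camptothecin, exposed to pin-transferred compounds, and grown at 37 °C for at least 48 hr. Viability was read as ATP luminescence.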
IL-1B inflam inh = inhibitors of inflammasome signaling (IL-1 beta secretion); activity change, % at 57.5 µM; THP-1 LPS/ATP IL-1B secretion, AlphaLISA, 16 h; stronger effect = lower value; hit rate 4.7% among 360,000; AID 743279; in the data active = activity change below about -50%; inconclusive = mostly about -30% to -49%
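THP-1 cells pretreated 1 hr with compounds (up to 57.5 uM final), then stimulated with LPS (250 ng/mL final) plus ATP (1.25 mM final); secreted IL-1B measured by AlphaLISA after 16 hr, decreased signal indicating inhibition.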
DT40 TDP1 no CPT = qHTS for Inhibitors of human tyrosyl-DNA phosphodiesterase 1 (TDP1): qHTS in cells in absence of CPT; DT40 Tdp1-/- hTDP1 cells, no CPT, ATP luminescence, 48 h; Potency, µM (highest dose often 46.2 µM), for inactives: top-dose activity change, negative = growth inhibition, most hits filed as inhibitors; hit rate 15% among 420,000; note: potency is the fitted concentration of half-maximal effect; nearly all actives have a fitted effect of over 55% in size
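Chicken DT40 Tdp1-/- cells stably complemented with human TDP1 were seeded at 400 cells/well with DMSO in place of 20 nM camptothecin. After compound pinning, cells grew at least 48 hr at 37 °C; viability read by CellTiter-Glo luminescence.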
HT1080-NT tox = kills 2HG-producing HT-1080-NT fibrosarcoma cells. HT-1080-NT fibrosarcoma viability, CellTiter-Glo ATP luminescence, 48 h. Potency, µM (doses to about 46.1 µM), for inactives: top-dose activity, negative = less viability, hits mostly cytotoxic. hit rate 1.6% among 360,000. AID 686970;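 note: NT is the 2HG producing partner of a matched IDH1 knockdown line; potency is the fitted concentration of half-maximal effect; 0% = DMSO-treated cells and -100% = media-only wells without cells; nearly all actives have a fitted effect of over 55% in size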
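Read-out is CellTiter-Glo luminescence after 10 minutes at room temperature, following 48 hours' compound treatment of HT-1080-NT cells (750 cells/well, RPMI, 5% FBS, 37 degrees C).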
Numbers without * were called inactive; [ ] = remark or other dose. Unless noted, calls come from the whole dose curve; as a rule, active = well fitted curve in the direction sought with a large enough effect; inconclusive = small, poorly fitted or top-dose-only effect, or another doubt; inactive = no such curve, though single readings can be large; an effect the other way counts as inactive or inconclusive. Unless noted, % is set by controls: 0 for no effect and ±100 for the full control effect.

What do the screens show for `Cc1ccccc1Nc1c(-c2cccnc2)nc2ccc(Cl)cn12`?
DT40 TDP1 CPT: 12µM*; DT40 TDP1 no CPT: inconclusive

What do the screens show for `O=C(Nc1ccc2oc(-c3cccnc3)nc2c1)c1ccc(-c2ccccc2)o1`?
DT40 TDP1 CPT: 12µM*; DT40 TDP1 no CPT: 9.2µM*

Results for CC(O)(CC(=O)CC(=O)c1ccccc1)c1ccccc1 (centres undefined) ?
HT1080 IDH1KD tx: -26%; DT40 TDP1 CPT: inconclusive; IL-1B inflam inh: -12; DT40 TDP1 no CPT: inconclusive; HT1080-NT tox: -30%

How did Cc1cccc(C)c1NC(=O)CNC(=O)c1cn(-c2ccccc2)nc1-c1ccccc1 do in these assays?
HT1080 IDH1KD tx: -3%; DT40 TDP1 CPT: inconclusive; IL-1B inflam inh: -1; DT40 TDP1 no CPT: inconclusive; HT1080-NT tox: 6%

How did CC(=O)NC(C)c1nc2ccccc2n1CC(=O)NC(C)CCc1ccccc1 (centres undefined) do in these assays?
HT1080 IDH1KD tx: 1%; DT40 TDP1 CPT: inconclusive; IL-1B inflam inh: 22; DT40 TDP1 no CPT: -24%; HT1080-NT tox: 1%

What do the screens show for `COC(=O)c1ccc(C(=O)OC)c(NC(=O)CN2CCC(C)CC2)c1`?
HT1080 IDH1KD tx: 13%; DT40 TDP1 CPT: -21%; IL-1B inflam inh: -8; DT40 TDP1 no CPT: inconclusive; HT1080-NT tox: 17%

How did COc1ccccc1CNC(=O)C1CCN(S(=O)(=O)c2ccc(-n3cnnn3)cc2)CC1 do in these assays?
HT1080 IDH1KD tx: -3%; DT40 TDP1 CPT: 3%; IL-1B inflam inh: -1; DT40 TDP1 no CPT: -10%; HT1080-NT tox: 4%

What do the screens show for `O=[N+]([O-])c1ccc(N2CCc3ccccc3C2)cc1`?
HT1080 IDH1KD tx: 2%; DT40 TDP1 CPT: inconclusive; IL-1B inflam inh: -19; DT40 TDP1 no CPT: 18µM*; HT1080-NT tox: 2%

How did CC(C)N1CCN(CC#Cc2ccccc2)CC1CCO (centres undefined) do in these assays?
HT1080 IDH1KD tx: 0%; DT40 TDP1 CPT: -4%; IL-1B inflam inh: -2; DT40 TDP1 no CPT: -8%; HT1080-NT tox: -1%

What do the screens show for `CCOC(=O)N1CCN(C(=O)CNC(=O)c2nn(-c3ccc(OC)c(Cl)c3)c(=O)c3ccccc23)CC1`?
HT1080 IDH1KD tx: -16%; DT40 TDP1 CPT: inconclusive; IL-1B inflam inh: -25; DT40 TDP1 no CPT: 9.2µM*; HT1080-NT tox: -25%

What do the screens show for `Cn1c(NCc2ccco2)nc2c1c(=O)n(Cc1ccc(Cl)cc1)c(=O)n2C`?
HT1080 IDH1KD tx: -18%; DT40 TDP1 CPT: inconclusive; IL-1B inflam inh: -24; DT40 TDP1 no CPT: 18µM*; HT1080-NT tox: -23%

How did CN1CCc2c1nc1ccccc1c2N (tested in a mixture with another compound) do in these assays?
HT1080 IDH1KD tx: -2%; DT40 TDP1 CPT: 12%; IL-1B inflam inh: -24; DT40 TDP1 no CPT: 0%; HT1080-NT tox: 3%

How did Cc1ccc(N2CCN(C(=O)C(=O)c3ccc4c(c3)OCO4)CC2)cc1 do in these assays?
HT1080 IDH1KD tx: 12%; DT40 TDP1 CPT: -8%; IL-1B inflam inh: -4; DT40 TDP1 no CPT: 1%; HT1080-NT tox: -1%

How did COc1ccccc1C(O)c1nccn1Cc1ccccc1 (centres undefined) do in these assays?
DT40 TDP1 CPT: -12%; DT40 TDP1 no CPT: -2%

Results for CN(C)c1ncc2nc(-c3ccccc3)c(=O)n(C[C@H]3CCCO3)c2n1 ?
DT40 TDP1 CPT: 6%; DT40 TDP1 no CPT: 5%

Results for Cc1ccc(N2CCn3c2nc2c3c(=O)n(CCc3ccccc3)c(=O)n2C)cc1C ?
DT40 TDP1 CPT: -9%; DT40 TDP1 no CPT: -27%

What do the screens show for `O=[N+]([O-])c1ccc(/C=N/NC(=S)Nc2ccc(Cl)cc2Cl)s1`?
HT1080 IDH1KD tx: inconclusive; DT40 TDP1 CPT: 5.8µM*; IL-1B inflam inh: 25; DT40 TDP1 no CPT: 5.2µM*; HT1080-NT tox: inconclusive

How did O=C(Nc1ccc(N2CCN(C(=O)c3ccco3)CC2)c(Cl)c1)c1cccs1 do in these assays?
HT1080 IDH1KD tx: -28%; DT40 TDP1 CPT: 21µM*; IL-1B inflam inh: -63*; DT40 TDP1 no CPT: 21µM*; HT1080-NT tox: inconclusive

What do the screens show for `O=C(c1cc2ccccc2o1)N1CCOCC1`?
HT1080 IDH1KD tx: -2%; DT40 TDP1 CPT: 1%; IL-1B inflam inh: -16; DT40 TDP1 no CPT: 8%; HT1080-NT tox: 1%

Results for COc1ccc(CCN2CC(C(=O)OCC(=O)c3c(N)n(CC(C)C)c(=O)n(C)c3=O)CC2=O)cc1OC (centres undefined) ?
HT1080 IDH1KD tx: -7%; DT40 TDP1 CPT: 21µM*; IL-1B inflam inh: 21; DT40 TDP1 no CPT: 13µM*; HT1080-NT tox: 3%

How did Cc1ccc(C)c(Nc2nc3c(S(=O)(=O)c4ccc(C(C)C)cc4)nnn3c3ccsc23)c1 do in these assays?
DT40 TDP1 CPT: 15µM*; DT40 TDP1 no CPT: 21µM*

How did CCS(=O)(=O)N1CCN(c2ccc([N+](=O)[O-])c(NCc3ccccc3)c2)CC1 do in these assays?
HT1080 IDH1KD tx: -6%; DT40 TDP1 CPT: inconclusive; IL-1B inflam inh: -21; DT40 TDP1 no CPT: inconclusive; HT1080-NT tox: -9%

What do the screens show for `COc1ccc2c(c1)c1c(n2C)[C@@H]2CC=C(CO)[C@@H](C1)N2C`?
HT1080 IDH1KD tx: 9%; DT40 TDP1 CPT: -25%; IL-1B inflam inh: 23; DT40 TDP1 no CPT: -16%; HT1080-NT tox: 5%

Results for CCOc1ccc(N(CC(=O)Nc2ccccc2CC)S(=O)(=O)c2c(C)noc2C)cc1 ?
DT40 TDP1 CPT: 4.6µM*; DT40 TDP1 no CPT: 3.7µM*

Results for C=CCn1c(COc2ccccc2OC)nc2ccccc21 ?
HT1080 IDH1KD tx: 14%; DT40 TDP1 CPT: inconclusive; IL-1B inflam inh: -11; DT40 TDP1 no CPT: inconclusive; HT1080-NT tox: 11%

Results for CC1CN(C(=O)Nc2ccc(C(=O)NCCc3ccccc3Cl)cc2)c2ccccc2S1 (centres undefined) ?
DT40 TDP1 CPT: 23µM*; DT40 TDP1 no CPT: 21µM*

Results for Cc1cccn2cc(-c3ccc(S(=O)(=O)N4CCOCC4)cc3)nc12 ?
HT1080 IDH1KD tx: -19%; DT40 TDP1 CPT: inconclusive; IL-1B inflam inh: 29; DT40 TDP1 no CPT: 16µM*; HT1080-NT tox: inconclusive
